About 6,500 targets were measured; listed, in parts, are those with a hit and a random draw of the rest. About 2% of all pairs of compound and target were hits.
These targets were tested with COC(=O)C#Cc1ccccc1 [methyl 3-phenylpropiolate] (assay: log2 ratio of iodoacetamide-alkyne labeling of the cysteine site, DMSO over compound (competition); higher = stronger covalent engagement of the cysteine by the compound, active = 1 or more). Settings: 500 µM; treatment time 1 h; system: HEK293T cell lysate.
Outline: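 For each cysteine, the log2 competition ratio is mean control-channel reporter intensity over mean compound-channel reporter intensity. HEK293T lysate (2 mg/mL) was exposed to vehicle or electrophile (500 µM, 1 h, ambient temperature), labelled with iodoacetamide alkyne (1 h), clicked to sCIP-TMT reagents, digested overnight with trypsin at 37 °C, streptavidin-enriched and analysed by Orbitrap Eclipse LC-MS/MS with FAIMS and FragPipe. Cysteines quantified in only one of three replicates, each with duplicate channels, were excluded.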

Target | log2 ratio of iodoacetamide-alkyne labeling
AKAP1 C376 (UniProt Q92667) | 1.15 (active)
GSTCD C335 (UniProt Q8NEC7) | 0.19 (inactive)
ZFYVE16 C292 (UniProt Q7Z3T8) | 0.185 (inactive)
ANKRD40 C209 (UniProt Q6AI12) | 0.466 (inactive)
PNKP C516 (UniProt Q96T60) | 0.166 (inactive)
AKAP1 C389 (UniProt Q92667) | 1.15 (active)
TBRG4 C335 (UniProt Q969Z0) | 0.436 (inactive)
NGLY1 C197 (UniProt Q96IV0) | 0.0457 (inactive)
UniProt Q8NFC6_C686 | 0.47 (inactive)
NCAPG C751 (UniProt Q9BPX3) | 0.416 (inactive)
MACROD1 C199 (UniProt Q9BQ69) | -0.0967 (inactive)
DIS3L2 C312 (UniProt Q8IYB7) | 0.226 (inactive)
DHX38 C20 (UniProt Q92620) | 1.36 (active)
TXNDC17 C43 (UniProt Q9BRA2) | 1.34 (active)
SPAG5 C1035 (UniProt Q96R06) | 0.251 (inactive)
EHMT2 C617 (UniProt Q96KQ7) | 0.759 (inactive)
WRNIP1 C39 (UniProt Q96S55) | -0.0706 (inactive)
UniProt Q8IX01_C656 | 2.27 (active)

Target | log2 ratio of iodoacetamide-alkyne labeling
ISOC2 C84 (UniProt Q96AB3) | 0.179 (inactive)
ANKRD40 C358 (UniProt Q6AI12) | 1.2 (active)
NIPBL C1795 (UniProt Q6KC79) | -0.189 (inactive)
TMCO6 C57 (UniProt Q96DC7) | 0.394 (inactive)
MAP1S C841 (UniProt Q66K74) | 0.464 (inactive)
GPKOW C394 (UniProt Q92917) | -0.0148 (inactive)
OSBPL9 C720 (UniProt Q96SU4) | -0.0484 (inactive)
MYBBP1A C968 (UniProt Q9BQG0) | 0.274 (inactive)
ADO C258 (UniProt Q96SZ5) | 0.15 (inactive)
UniProt Q92888_C892 | 0.0678 (inactive)
UniProt Q7Z5K2_C94 | 0.262 (inactive)
AHCYL2 C353 (UniProt Q96HN2) | 1.13 (active)
PRPF8 C435 (UniProt Q6P2Q9) | 1.24 (active)
SND1 C96 (UniProt Q7KZF4) | 0.115 (inactive)
CAND1 C275 (UniProt Q86VP6) | -0.226 (inactive)
MTHFD1L C291 (UniProt Q6UB35) | 0.126 (inactive)
ZGPAT C377 (UniProt Q8N5A5) | 0.342 (inactive)
